Reference: publication PMC7819943, “Rice protein-binding microarrays: a tool to detect cis-acting elements near promoter regions in rice”
Over roughly 68,000 sequences, “fluorescence intensity (a.u.)” has its median near 9,100; the highest 2% begin near 16,000. Shown is part of a subset that was picked to be rich in the highest values.

Biological target: OsWRKY34 (Oryza sativa, UniProt Q0JBA9 1-250)
Test: protein-binding microarray (RPBM); PBS, 2% BSA, 51.3 ng/ul salmon testes DNA, 50 uM zinc acetate, 200 nM TF, 25 C, 1 h; high values mean tight binding
Conditions: protein: recombinant; tags: N-terminal polyhistidine and DsRed monomer fusion (pET32a); label: CyDye5-dUTP incorporated in the synthesized complementary strand; 3' TTTTT single-stranded linker to array surface; dsDNA, one strand shown
Method in brief: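 Polyhistidine-tagged DsRed fusions of transcription factors, joined at the N-terminus, were expressed in E. coli BL21-CodonPlus and isolated on Ni–NTA. They were incubated at 200 nM for 1 h at 25 °C on a custom Agilent array, double-stranded and BSA-blocked, in PBS with 2% BSA, salmon testes DNA and 50 µM zinc acetate. The binding signal is per-feature fluorescence intensity (arbitrary units) read on an Axon 4000B scanner after washing.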

OsWRKY34, sequence (Q0JBA9 entry or part of it): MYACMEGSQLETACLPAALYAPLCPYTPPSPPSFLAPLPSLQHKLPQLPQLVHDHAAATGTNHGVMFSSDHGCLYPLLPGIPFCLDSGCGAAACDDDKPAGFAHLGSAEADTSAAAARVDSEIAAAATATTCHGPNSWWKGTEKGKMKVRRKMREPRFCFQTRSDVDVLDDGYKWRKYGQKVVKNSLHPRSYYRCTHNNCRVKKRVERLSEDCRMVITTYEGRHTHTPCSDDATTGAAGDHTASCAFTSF

| Sequence | binding signal |
| --- | --- |
| TCCACCTTTTCATCAATATAGTCATGCATTAATACAGTCACGGAGTCACCTAGTGCAG | 8670 fluorescence intensity (a.u.) |
| ATATACACATTCTCCCATTGCTATATTATCTGTATTCTGACGGAGTCACCTAGTGCAG | 13400 fluorescence intensity (a.u.) |
| AATACCAAGTTTATTTCTCACCTGCATTTTAGATTCTCATCGGAGTCACCTAGTGCAG | 9050 fluorescence intensity (a.u.) |
| TGGTTTTATGTGTGAGTTGGGGTAGTGGCGTTGGTAGGTTCGGAGTCACCTAGTGCAG | 11700 fluorescence intensity (a.u.) |
| CATAGTCGTCTTCCTCGATCAATCCGCTCCGCTCCGTCTTCGGAGTCACCTAGTGCAG | 8440 fluorescence intensity (a.u.) |
| TTTTTTCTCACATGTTTGACCATTCGTCTTATTCAAAAAACGGAGTCACCTAGTGCAG | 8550 fluorescence intensity (a.u.) |
| ACGCTTACAACATGCGCATACACGCACACCCAATCCTATGCGGAGTCACCTAGTGCAG | 11000 fluorescence intensity (a.u.) |
| ACCGACCTACTTAATTGCCTCCTGCCAAAATGACCCTTTACGGAGTCACCTAGTGCAG | 9140 fluorescence intensity (a.u.) |
| TCTCTCGTTTTCCACACACACGTTTTTTAAACTGCTAAACCGGAGTCACCTAGTGCAG | 10200 fluorescence intensity (a.u.) |
| ATATCCCTTCTCTTCCCTCATCTCTCCACCTCTTCCATCTCGGAGTCACCTAGTGCAG | 8890 fluorescence intensity (a.u.) |
| CTTTTTGTTTTGGCCTTGACGTCGTGTTCACCGCCTCTACCGGAGTCACCTAGTGCAG | 11800 fluorescence intensity (a.u.) |
| CATTCCTATCAAAATCCTACGTTTTTCCTATTCCTACGTTCGGAGTCACCTAGTGCAG | 9840 fluorescence intensity (a.u.) |
| AATCTGTGGCGATAACCTGTATGCTCACACACTTGCCTCTCGGAGTCACCTAGTGCAG | 8610 fluorescence intensity (a.u.) |
| TTCACACACGAGTAATTGCAGCCTTGCTTTCTCGAAAAAACGGAGTCACCTAGTGCAG | 17100 fluorescence intensity (a.u.) |
| TTTTGCCCTTTTTCTCTCGCCAGCTCGGACCCGTCGTGACCGGAGTCACCTAGTGCAG | 8730 fluorescence intensity (a.u.) |
| CCAAGCGCCCGCCGCCTCGCTCCCTCCTCTTCCTTGACCTCGGAGTCACCTAGTGCAG | 35200 fluorescence intensity (a.u.) |
| GAGTTCGGCCTTTCCGGTTTCCGGTTGTGTTGTGAGGAGTCGGAGTCACCTAGTGCAG | 10600 fluorescence intensity (a.u.) |
| TGTTCTTGTTTGTGTTTTCTTCTTCGTCTCCGGCGACGGCCGGAGTCACCTAGTGCAG | 10000 fluorescence intensity (a.u.) |
| CAGATGGTCTGGTGGTCGGCGGAGGTCCCGGCGCGCGCGTCGGAGTCACCTAGTGCAG | 8360 fluorescence intensity (a.u.) |
| GTCGTCTCATACCAATCGTGCGGCGGCGGCGGCGGGGATGCGGAGTCACCTAGTGCAG | 10400 fluorescence intensity (a.u.) |
| CTCTCGCTCTTTTATTTTTTTTCCTTGTTTCCTTTCGTGTCGGAGTCACCTAGTGCAG | 12100 fluorescence intensity (a.u.) |
| TTCTTATTTGCAAGTATACTGTTTTGCTTTTCTCTCTAATCGGAGTCACCTAGTGCAG | 9690 fluorescence intensity (a.u.) |
| GCAATACACCTGATTTGATACTTCTTCCGATATAATACTCCGGAGTCACCTAGTGCAG | 8900 fluorescence intensity (a.u.) |

| Sequence | binding signal |
| --- | --- |
| GGATGCTCTTGTGTTCTTGTTGTTGATTTGTATTGTGGATCGGAGTCACCTAGTGCAG | 8240 fluorescence intensity (a.u.) |
| ATTGTTTGTCCCGTCCCTACATCACGCCAAAAGTCACAACCGGAGTCACCTAGTGCAG | 11800 fluorescence intensity (a.u.) |
| TAGTCTTTGTCGTTTCCATGTATAACTCTATTTATCTTTCCGGAGTCACCTAGTGCAG | 12400 fluorescence intensity (a.u.) |
| TTTCTTTTGCATTTTCCCTGTTCCATATCGTTTTTTTCTCCGGAGTCACCTAGTGCAG | 8560 fluorescence intensity (a.u.) |
| TAAGATGTTTTGACTTTGGTCAAAGTCAAACTACTTTGAGCGGAGTCACCTAGTGCAG | 13200 fluorescence intensity (a.u.) |
| CCCTTTGTCCTGCAGTACGTTTTTCCTTGCATTTTTCTTTCGGAGTCACCTAGTGCAG | 19700 fluorescence intensity (a.u.) |
| GCCGTTGACTTTTTAACACATGTTTGACCATTCGTCTTATCGGAGTCACCTAGTGCAG | 60200 fluorescence intensity (a.u.) |
| CCGTTTCCCGCCGCTGTCTCCCGCCGGAGCCGCCCCTGCTCGGAGTCACCTAGTGCAG | 9030 fluorescence intensity (a.u.) |
| TTGGTTTGTATTGCGTTGTTTTGCACTTTTGTTTGTTGTGCGGAGTCACCTAGTGCAG | 8300 fluorescence intensity (a.u.) |
| TTGTTACTACATTTCCTGTACTATTTTACTGTCTGATTTACGGAGTCACCTAGTGCAG | 8460 fluorescence intensity (a.u.) |
| GTACTACTCCAAATCGTGTTCCACATTTCTATTTTGCACACGGAGTCACCTAGTGCAG | 10200 fluorescence intensity (a.u.) |
| TAACATTGATTGTTATGTCACTTGTCTGTGGATCAACTCTCGGAGTCACCTAGTGCAG | 9060 fluorescence intensity (a.u.) |
| ACTGCTTTGTTCTATTTGATTATTTTTTTACTCATCAGATCGGAGTCACCTAGTGCAG | 15900 fluorescence intensity (a.u.) |
| GACGGGCGGCGGTGGGGCTGACGCGGGCGACGGAGGGGCTCGGAGTCACCTAGTGCAG | 11500 fluorescence intensity (a.u.) |
| CGTTGACTTTTTAGCACATGTTTGACCGTTCGTCTTATTCCGGAGTCACCTAGTGCAG | 29000 fluorescence intensity (a.u.) |
| GTGGGCCCCGCCCGTGTGATCGTGTCTCTGTTTCGTTTTCCGGAGTCACCTAGTGCAG | 12100 fluorescence intensity (a.u.) |
| CTAAATGTTTAACGCCGTTGACTTTTTAAAACATATTTGACGGAGTCACCTAGTGCAG | 13400 fluorescence intensity (a.u.) |
| GCTGTTTGACTTTTTCTTAATTAAGCTTCTTTATGTTTGACGGAGTCACCTAGTGCAG | 19700 fluorescence intensity (a.u.) |
| GATCAAACGTTGGTTAAAAAGTCAACGGCGTCATACATTACGGAGTCACCTAGTGCAG | 10700 fluorescence intensity (a.u.) |
| AAATACTCCCTCCGTATTTTAATGTATGACACCGTTGACTCGGAGTCACCTAGTGCAG | 10300 fluorescence intensity (a.u.) |
| TGTCCGCCACGCTCTCGCCATCTGCCTGTACCACTAATCTCGGAGTCACCTAGTGCAG | 22500 fluorescence intensity (a.u.) |
| CGCTGATTGGGTTGGGTCGGGTTAGCTTTGGTTTCAATGCCGGAGTCACCTAGTGCAG | 11200 fluorescence intensity (a.u.) |
| GTTCATTTTATAGTCTAGCAAAATTTCCTCTCTTTTTTTTCGGAGTCACCTAGTGCAG | 10700 fluorescence intensity (a.u.) |
